Test [1] has as its target T1, Aspartate--tRNA(Asp/Asn) ligase (Mycobacterium tuberculosis (strain ATCC 25618 / H37Rv)) (UniProt P9WFW3). Also: in the data most compounds retested in dose-response had high values.
T1 sequence (whole entry): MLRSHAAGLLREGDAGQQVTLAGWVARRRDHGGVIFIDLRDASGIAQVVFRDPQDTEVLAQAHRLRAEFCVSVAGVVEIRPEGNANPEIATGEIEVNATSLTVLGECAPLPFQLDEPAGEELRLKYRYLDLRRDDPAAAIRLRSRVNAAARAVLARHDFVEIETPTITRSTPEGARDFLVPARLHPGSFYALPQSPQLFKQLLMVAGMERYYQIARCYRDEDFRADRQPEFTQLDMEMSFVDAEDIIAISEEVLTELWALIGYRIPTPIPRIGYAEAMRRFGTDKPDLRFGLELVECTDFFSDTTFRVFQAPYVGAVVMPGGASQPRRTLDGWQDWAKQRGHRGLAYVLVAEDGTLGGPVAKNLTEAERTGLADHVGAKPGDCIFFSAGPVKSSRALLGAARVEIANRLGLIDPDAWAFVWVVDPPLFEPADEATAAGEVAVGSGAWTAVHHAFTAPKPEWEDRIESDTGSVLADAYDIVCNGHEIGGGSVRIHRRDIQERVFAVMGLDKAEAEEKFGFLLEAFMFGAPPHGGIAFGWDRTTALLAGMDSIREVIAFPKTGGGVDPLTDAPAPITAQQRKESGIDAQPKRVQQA
In words: Assay for Asp RNA synthetase-1 from Mycobacterium tuberculosis. The conditions noted are these: 30 µM. Type of test: functional. The arrangement: scale not given: direction of the effect not stated beside the values.

Test [2] has as its target Shiga toxin 2 (Escherichia coli O157:H7) (UniProt P09385+P09386). In words: E. coli 0.157:H7 Shiga Toxin SOP - stx2 screening assay. Format: functional. The arrangement: scale not given: direction of the effect not stated beside the values. The conditions noted are these: 30 µM.

Drawing on ChEMBL document CHEMBL3988442, “University of Dundee, Small-Polar-MMV Screening Library” (2021), this text covers Percent Effect for 36 compounds.

Each structure is given as a SMILES string.

In the case of `Cc1nn(C)c(C)c1C1CCCN1C(=O)CCCn1cccn1` (configuration not stated), the values for the Percent Effect in test [1] and in test [2] were -2.95% and 10.6%, respectively.
For `CCN(Cc1ccc2c(c1)OCO2)C(=O)c1ccc(C)[nH]c1=O`, the Percent Effect in test [1] was 0.522%; in test [2], -16%.
On to `Cc1cccc(CN2C(=O)CC[C@@H]3[C@H]2CCN3Cc2ccc(C)s2)n1`, for which the Percent Effect in test [1] was 7.52%; in test [2], -11.3%.
Turning to `COc1ccccc1C(=O)N1CCCC1Cn1cc(C)cn1` (configuration not stated), the Percent Effect stood at 3.31% in test [1] and 26.5% in test [2].
`O=C(Cc1cccnc1)N1CCC(OCc2ccccc2)CC1`: the Percent Effect in test [1] is -3.5%; in test [2], 7.67%.
For `OC(COc1ccc(F)cc1)CN1CCC(Cn2cccn2)CC1` (configuration not stated), the results for the Percent Effect in test [1] and in test [2] were 1.46% and -35.3%, respectively.
The matching figures for `CN(C)Cc1nn(C)c2c1CCN(S(=O)(=O)c1cccs1)C2`: 3.37% and -17.1%.
For `CCOCC(O)CN1CCN(C(=O)c2ccnc(N(C)C)c2)CC1` (configuration not stated), the Percent Effect in test [1] is -2.58%; in test [2] it was -13.4%.
On to `CN(C(=O)NCCCN1CCCC1)C1CCN(c2ccccc2)C1=O` (configuration not stated), for which the Percent Effect in test [1] is -0.189%; in test [2], 24.2%.
With `Cc1noc(C(C)C)c1C(=O)NCC(c1cccc(F)c1)N(C)C` (configuration not stated), the Percent Effect was -4.05% in test [1] and 8.91% in test [2].
On to `Fc1ccc(-c2nnc(CN3CCOC(Cn4cncn4)C3)o2)cc1` (configuration not stated), for which the values for the Percent Effect in test [1] and in test [2] were 1.55% and -15.2%, respectively.
Regarding `CCc1nnc(Nc2cccc(C3CCN(CCO)CC3)n2)s1`, the Percent Effect in test [1] is -4.6%; in test [2], -9.69%.
For `Cc1nc(C)n(CC2CN(Cc3cccc(C(N)=O)c3)CCO2)n1` (configuration not stated), the Percent Effect in test [1] was 4.41%; in test [2] it was -4.3%.
With `CCCc1nc(C(C)(C)NC(=O)C2CC(=O)N(CC3CC3)C2)no1` (configuration not stated), the Percent Effect in test [1] is 3.35%; in test [2], 20%.
Turning to `c1cnc(N2CCC3(COCc4cnc(-c5cccnc5)nc43)C2)nc1` (configuration not stated), the figures for the Percent Effect in test [1] and in test [2] were 2.15% and -3.56%, respectively.
Turning to `CCc1csc(C2CCCN(C(=O)c3c[nH]c(C)n3)C2)n1` (configuration not stated), the Percent Effect in test [1] was -0.0911%; in test [2], -10.2%.
The matching figures for `Cn1cc(CN2CCc3nc(-c4ccccn4)nc(O)c3C2)cn1`: -5.28% and -24.6%.
For `Cc1cn2c(n1)CCC(NC(=O)CCC(F)(F)F)C2` (configuration not stated), the values for the Percent Effect in test [1] and in test [2] were -0.225% and 5.05%, respectively.
For the compound `Cn1ncc2c1C(COCC1CC1)CN(Cc1ccoc1)C2` (configuration not stated), the Percent Effect was -4.51% in test [1] and -1.73% in test [2].
As to `Cn1ncc(NCc2cc(F)cc(F)c2)c(Cl)c1=O`, the results for the Percent Effect in test [1] and in test [2] were -1.31% and -23.1%, respectively.
As to `Cc1nn(C)c(C)c1CC(=O)N1CCC(N(C)c2cccnn2)CC1`, the figures for the Percent Effect in test [1] and in test [2] were -4.15% and 27.2%, respectively.
The like results for `CS(=O)(=O)c1ccc(NC(=O)N2CCc3sccc3C2)cn1` were, in that order, 5.08% and -38%.
For the compound `O=C(COc1coc(CN2CCCC2)cc1=O)NCc1ccccc1Cl`, the figures for the Percent Effect in test [1] and in test [2] were -2.03% and -62.7%, respectively.
With `Cc1nn(C)c(N(C)C)c1CNC1CCOc2c(F)cccc21` (configuration not stated), the Percent Effect in test [1] was -0.433%; in test [2] it was 30.8%.
For `COCCn1ccc(=O)c(OCC(=O)Nc2ccccc2)c1C`, the Percent Effect in test [1] was -0.61%; in test [2], -38%.
For `Cc1cccc(-c2noc(CN3CCc4nn(C)c(=O)cc4C3)n2)c1`, the Percent Effect is 47.9% in test [1] and -21.4% in test [2].
For `CCOc1nnc(CN2CCC(N(C)Cc3noc(C)n3)C2)s1` (configuration not stated), the Percent Effect worked out at 5.37% in test [1] and 24.4% in test [2].
The like results for `CCOc1nnc(CN2CCOC(CNc3cccnn3)C2)s1` (configuration not stated) were, in that order, 4.86% and -50.9%.
Take `O=C(c1ccc(F)c(Cl)c1)N1C[C@@H]2CC[C@H](C1)N(Cc1ccccc1)C2`: the values for the Percent Effect in test [1] and in test [2] were 4.06% and -25.3%, respectively.
`CC1=Nc2c(c(=O)[nH]n2C(C)C)C(c2ccc(F)c(F)c2)S1` (configuration not stated): the Percent Effect turned out to be 1.86% in test [1] and 22.2% in test [2].
As to `CCc1csc(C2CCCN(C(=O)c3cnn(CC)c3)C2)n1` (configuration not stated), the Percent Effect in test [1] is 0.0599%; in test [2], -7.95%.
`N#Cc1ccc(N2CCCN(C(=O)CC3CCCO3)CC2)cc1` (configuration not stated): the figures for the Percent Effect in test [1] and in test [2] were 4.84% and 11.8%, respectively.
For `Cc1cc(OCC(=O)NC(C)c2ccc(N3CCOCC3)cc2)no1` (configuration not stated), the results for the Percent Effect in test [1] and in test [2] were 5.44% and -21.7%, respectively.
On to `O=C(CC1CC1)NCc1cn2c(n1)CN(C(=O)c1cccnc1)CC2`, for which the Percent Effect in test [1] is 3.04%; in test [2], -29.1%.
Take `CCCc1n[nH]cc1C(=O)N1CCC(c2nccn2CCOC)CC1`: the Percent Effect in test [1] is -6.36%; in test [2] it was 10%.
The like results for `CNC(=O)[C@H]1CO[C@H]2CCN(Cc3ccc4ccccc4n3)C[C@H]2C1` were, in that order, 2.46% and -3.36%.
